Results filed as inconclusive are left out. The source made the active and inactive calls. Calls follow the shape of the dose curve; as a rule, active = well fitted curve in the direction sought with a large enough effect; inconclusive = small, poorly fitted or top-dose-only effect, or another doubt; inactive = no such curve, though single readings can be large; an effect the other way counts as inactive or inconclusive.
target: Metallo-beta-lactamase type 2 (Klebsiella pneumoniae) (UniProt C7C422); experiment: qHTS to identify inhibitors of the New Delhi Metallo-beta-lactamase (NDM): assay validation screen against the NCATS LOPAC Collection (AID 1794843); conditions: NDM-1 enzyme, nitrocefin hydrolysis, absorbance 485 nm; series mostly up to 38.4 µM; activity change, negative = inhibition: at the top concentration;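 also: nitrocefin turnover by NDM-1 measured as 485 nm absorbance at plateau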
Sequence (C7C422 whole entry, looked up): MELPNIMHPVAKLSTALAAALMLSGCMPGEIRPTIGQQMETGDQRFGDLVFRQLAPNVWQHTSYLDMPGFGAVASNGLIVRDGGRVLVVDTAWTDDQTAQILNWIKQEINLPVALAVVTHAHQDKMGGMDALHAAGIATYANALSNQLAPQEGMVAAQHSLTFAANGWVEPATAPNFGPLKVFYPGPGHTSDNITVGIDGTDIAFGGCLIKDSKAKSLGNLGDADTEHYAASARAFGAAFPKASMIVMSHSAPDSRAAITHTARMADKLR
Outline: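 NDM-1 at 2 nM final in 50 mM HEPES pH 7.0, 1 uM ZnSO4, 0.01% Tween20, preincubated with LOPAC compounds pinned in DMSO; 50 uM nitrocefin (stock) added. Hydrolysis read as absorbance at 485 nm in the plateau phase.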
% is scaled to controls: 0 for no effect and ±100 for the full control effect.

Compound	activity change, negative = inhibition
Cc1cccc(C)c1OCC(N)C(C)C (configuration not stated)	0.867% (inactive)
CN1CCCC1CCOC(C)(c1ccccc1)c1ccc(Cl)cc1 (configuration not stated)	5.25% (inactive)
O=[N+]([O-])c1cccc2c(Br)[nH]nc12	3.69% (inactive)
O=c1[nH]c2cc(Cl)ccc2c(O)c1-c1ccc(Oc2ccccc2)cc1	-6.11% (inactive)
C=C1C[C@@]23CC[C@H]4[C@@](C)(CCC[C@@]4(C)C(=O)O)[C@@H]2CC[C@]1(O)C3	-0.346% (inactive)
COc1cc(CC(=O)O)ccc1O	0.908% (inactive)
NC[C@@H]1O[C@H](c2ccccc2)Cc2c1ccc(O)c2O	-0.94% (inactive)
CC1=C(C(=O)O)N2C(=O)[C@@H](NC(=O)C(N)C3=CCC=CC3)[C@H]2SC1 (some centres not stated)	-2.75% (inactive)
COc1ccc(CCN(C)CCc2ccc(OC)c(OC)c2)cc1OC	-0.737% (inactive)
CCCn1c(=O)c2[nH]c(C3CCCC3)nc2n(CCC)c1=O	1.2% (inactive)
O=C(c1ccc2c(c1)OCCO2)N1CCCCC1	-1.82% (inactive)
C#CC(N)CCC(=O)O (configuration not stated)	-1.47% (inactive)
NC1C=CC=C(C(=O)O)C1 (configuration not stated)	-0.0604% (inactive)
COC(=O)[C@H](NC(=O)c1cc(-c2ccccc2)nc2ccccc12)c1ccccc1	-0.582% (inactive)

target: Glutathione peroxidase 1 (Homo sapiens) (UniProt P07203); experiment: Primary qHTS Assay for Inhibitors of Recombinant Selenoprotein Glutathione Peroxidase 1 (GPX1) (AID 1845191); conditions: recombinant GPX1, GR-coupled NADPH fluorescence, 15 min; series mostly up to 48.8 µM; activity, negative = inhibition: at the top concentration; also: nearly all actives have a fitted effect of over 65% in size; also: potency is read from the fitted curve at half-maximal effect
Sequence (P07203 whole entry, looked up): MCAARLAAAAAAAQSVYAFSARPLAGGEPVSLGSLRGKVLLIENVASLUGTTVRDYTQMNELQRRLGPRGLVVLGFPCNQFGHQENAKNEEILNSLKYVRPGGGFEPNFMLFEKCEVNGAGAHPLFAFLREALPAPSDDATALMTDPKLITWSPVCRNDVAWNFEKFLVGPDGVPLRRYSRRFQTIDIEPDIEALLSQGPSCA
Outline: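 Recombinant GPX1 (10 nM final) was preincubated with compound for 30 min at room temperature, then reacted with 1 mM GSH, 0.5 mM CHP, 0.5 mM NADPH and 100 nM glutathione reductase; NADPH fluorescence (340/450 nm) was read at 0 and 15 min.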

Compound	activity, negative = inhibition	outcome	Potency
CC(=O)NCCc1c[nH]c2ccc(O)cc12	4.52% (inactive)	–	–
CC(C)Cn1c(=O)n(C)c(=O)c2[nH]cnc21	3% (inactive)	–	–
Cn1ccnc1	-12.8% (inactive)	–	–
CCN(c1nc(N)c(C(=O)N=C(N)N)nc1Cl)C(C)C	-4.83% (inactive)	–	–
COc1cc(C(O)CO)ccc1O (configuration not stated)	-11.2% (inactive)	–	–
O=c1oc(Cl)c(Cl)c2ccccc12	-7.45% (inactive)	–	–
Cc1cc2c(cc1Cl)N(C(=O)Nc1ccnc3ccccc13)CC2	-23.8% (inactive)	–	–
NC1CONC1=O (configuration not stated)	-12.9% (inactive)	–	–
c1ccc(C(NCCNC(c2ccccc2)c2ccccc2)c2ccccc2)cc1	–	inactive	–
CO/N=C(\C(=O)N[C@@H]1C(=O)N2C(C(=O)O)=C(CSc3nc(=O)c(O)nn3C)CSC12)c1csc(N)n1 (some centres not stated)	–	–	25.1 µM (active)
CC(C)(CO)Cc1cc(C(C)(C)C)c(O)c(C(C)(C)C)c1	-7.11% (inactive)	–	–
CNc1cc(NS(=O)(=O)c2ccc(N)cc2)nc(NC)n1	-14.3% (inactive)	–	–
NCC(O)c1ccc(O)c(O)c1 (configuration not stated)	-3.72% (inactive)	–	–
Nc1ccc(N2C(=O)c3ccccc3C2=O)c(Cl)c1	2.7% (inactive)	–	–
CCCCCC(O)CCCC(=O)O (configuration not stated)	–	inactive	–
N=C(N)c1ccc(N)cc1	–	inactive	–
CC(=O)O[C@H]1Cc2ccccc2N(C(N)=O)c2ccccc21	–	–	inactive
CC(N)=O	3.68% (inactive)	–	–
NCC(O)(CS(=O)(=O)O)c1ccc(Cl)cc1 (configuration not stated)	–	inactive	–

Compound	activity, negative = inhibition	outcome	Potency
O=C(O)c1cc(=O)cc(C(=O)O)[nH]1	–	inactive	–
N#C/C(=C\c1ccc(O)c(O)c1)C(=O)NCCc1ccccc1	–	inactive	–
CCCCCCCCCC(=O)NC(CN1CCOCC1)[C@H](O)c1ccccc1 (some centres not stated)	–	inactive	–
N[C@H](C(=O)O)[C@H](O)C(=O)O	-15.1% (inactive)	–	–
Clc1nccc2c1ccc1ccccc12	-4.01% (inactive)	–	–
Cc1cccc(C)c1OCC(N)C(C)C (configuration not stated)	–	inactive	–
CN1CCCC1CCOC(C)(c1ccccc1)c1ccc(Cl)cc1 (configuration not stated)	-17.3% (inactive)	–	–
O=[N+]([O-])c1cccc2c(Br)[nH]nc12	2.31% (inactive)	–	–
O=c1[nH]c2cc(Cl)ccc2c(O)c1-c1ccc(Oc2ccccc2)cc1	-23.6% (inactive)	–	–
C=C1C[C@@]23CC[C@H]4[C@@](C)(CCC[C@@]4(C)C(=O)O)[C@@H]2CC[C@]1(O)C3	-12.7% (inactive)	–	–
COc1cc(CC(=O)O)ccc1O	–	inactive	–
NC[C@@H]1O[C@H](c2ccccc2)Cc2c1ccc(O)c2O	-9.87% (inactive)	–	–
CC1=C(C(=O)O)N2C(=O)[C@@H](NC(=O)C(N)C3=CCC=CC3)[C@H]2SC1 (some centres not stated)	-7.72% (inactive)	–	–
COc1ccc(CCN(C)CCc2ccc(OC)c(OC)c2)cc1OC	-4.9% (inactive)	–	–
CCCn1c(=O)c2[nH]c(C3CCCC3)nc2n(CCC)c1=O	–	inactive	–
O=C(c1ccc2c(c1)OCCO2)N1CCCCC1	–	inactive	–
C#CC(N)CCC(=O)O (configuration not stated)	–	inactive	–
NC1C=CC=C(C(=O)O)C1 (configuration not stated)	-3.15% (inactive)	–	–
COC(=O)[C@H](NC(=O)c1cc(-c2ccccc2)nc2ccccc12)c1ccccc1	–	inactive	–
